Reference: ChEMBL document CHEMBL1157539, “Thousands of chemical starting points for antimalarial lead identification” (Nature, 2010)

What was measured:
Type in all cases: functional
Plasmodium falciparum [1] = assay: GSK_TCMDC: Inhibition of Plasmodium falciparum 3D7 in whole red blood cells, using parasite LDH activity as an index of growth. Test compounds present at 2uM
Plasmodium falciparum [2] = assay: GSK_TCMDC: Inhibition of Plasmodium falciparum Dd2 in whole red blood cells, using parasite LDH activity as an index of growth. Test compounds present at 2uM
HepG2 = assay: GSK_TCMDC: Percent inhibition of human HepG2 cell line. Test compounds present at 10uM.

CN(C)S(=O)(=O)c1ccc(Nc2nc(NCCC3C=NC=N3)nc3cc[nH]c(=O)c23)cc1 (stereo not given)
Inhibition (Plasmodium falciparum [1]): 96% | Inhibition (Plasmodium falciparum [2]): 63% | Inhibition (HepG2): 8%

COc1ccccc1N1CCN(Cc2cc(C(C)C)c(C)cc2O)CC1
Inhibition (Plasmodium falciparum [1]): 97% | Inhibition (Plasmodium falciparum [2]): 98% | Inhibition (HepG2): 7%

Cc1nc(C)c(CC(=O)Nc2cccc(-c3cccc(-c4nc5cccc(C)c5[nH]4)c3)c2)s1
Inhibition (Plasmodium falciparum [1]): 92% | Inhibition (Plasmodium falciparum [2]): 35% | Inhibition (HepG2): 43%

COc1cc(Cc2cnc(N)nc2N)cc(OCCCCC2NC(=O)NC2=O)c1OC (stereo not given)
Inhibition (Plasmodium falciparum [1]): 94% | Inhibition (Plasmodium falciparum [2]): 0% | Inhibition (HepG2): 2%

CCCCCOc1ccc(N2C(N)=NC(N)=NC2(C)C)cc1.Cl
Inhibition (Plasmodium falciparum [1]): 97% | Inhibition (Plasmodium falciparum [2]): 0% | Inhibition (HepG2): 24%

Cc1cccc2nc(-c3ccc(-c4ccc(NC(=O)CN5CCN(C)CC5)cc4)s3)[nH]c12
Inhibition (Plasmodium falciparum [1]): 95% | Inhibition (Plasmodium falciparum [2]): 86% | Inhibition (HepG2): 56%

CS(=O)(=O)Nc1cccc(-c2cnc3[nH]cc(-c4ccc(C(=O)O)cc4)c3c2)c1
Inhibition (Plasmodium falciparum [1]): 98% | Inhibition (Plasmodium falciparum [2]): 82% | Inhibition (HepG2): 0%

CCN(CCCN1CCCCC1)c1cc(C)nc(Nc2cc(Cl)ccc2C)n1.O=C(O)C(F)(F)F
Inhibition (Plasmodium falciparum [1]): 99% | Inhibition (Plasmodium falciparum [2]): 37% | Inhibition (HepG2): 36%

COc1ccc(Cl)cc1N1CCN(CCCNC(=O)c2ccc(-c3nc4cc5ccccc5cc4[nH]3)c(F)c2)CC1
Inhibition (Plasmodium falciparum [1]): 99% | Inhibition (Plasmodium falciparum [2]): 62% | Inhibition (HepG2): 12%

Cc1ccc(-n2cc(CNCC3CCN(CCO)CC3)c(-c3ccc(F)cc3)n2)cc1
Inhibition (Plasmodium falciparum [1]): 91% | Inhibition (Plasmodium falciparum [2]): 18% | Inhibition (HepG2): 29%

OC(c1ccccc1)C1CN(CCc2ccccc2)CCC1(O)c1ccccc1 (stereo not given)
Inhibition (Plasmodium falciparum [1]): 97% | Inhibition (Plasmodium falciparum [2]): 92% | Inhibition (HepG2): 0%

CC(C)CN1CCN(CCNc2c3ccccc3nc3ccccc23)CC1
Inhibition (Plasmodium falciparum [1]): 97% | Inhibition (Plasmodium falciparum [2]): 79% | Inhibition (HepG2): 26%

O=C(Nc1ccc(-c2nc3ccccc3[nH]2)cc1)c1ccc(Cl)s1
Inhibition (Plasmodium falciparum [1]): 99% | Inhibition (Plasmodium falciparum [2]): 34% | Inhibition (HepG2): 16%

O=C(/C=C/c1cc([N+](=O)[O-])ccc1Cl)N1CCC(CCN2CCC(c3c[nH]c4ccccc34)CC2)CC1
Inhibition (Plasmodium falciparum [1]): 92% | Inhibition (Plasmodium falciparum [2]): 26% | Inhibition (HepG2): 25%

O=C(N[C@@H](CC1CCCCC1)C(=O)NCCN1CCOCC1)c1ccc(O)c(-c2ccc(Cl)c(Cl)c2)c1
Inhibition (Plasmodium falciparum [1]): 97% | Inhibition (Plasmodium falciparum [2]): 99% | Inhibition (HepG2): 0%

O=C(Nc1ccccc1F)NC1CCN(c2ccnc(Nc3ccc(F)cc3)n2)C1 (stereo not given)
Inhibition (Plasmodium falciparum [1]): 95% | Inhibition (Plasmodium falciparum [2]): 74% | Inhibition (HepG2): 0%

Cc1ccc2[nH]c(-c3ccccc3Nc3ccnc4cc(-c5nccs5)ccc34)nc2c1.Cl
Inhibition (Plasmodium falciparum [1]): 100% | Inhibition (Plasmodium falciparum [2]): 100% | Inhibition (HepG2): 40%

CC(C)CN1CCCN(Cc2cccc(NC(=O)c3cc4ccccc4s3)c2)CC1.O=C(O)C(F)(F)F
Inhibition (Plasmodium falciparum [1]): 87% | Inhibition (Plasmodium falciparum [2]): 6% | Inhibition (HepG2): 5%

COc1ccc2nccc([C@@H](O)CN3CCC(NC(=O)c4ccc(Cl)c(Cl)c4)CC3)c2c1
Inhibition (Plasmodium falciparum [1]): 96% | Inhibition (Plasmodium falciparum [2]): 57% | Inhibition (HepG2): 21%

C#CC(C)(CO)N1CCCC1 (stereo not given)
Inhibition (Plasmodium falciparum [1]): 95% | Inhibition (Plasmodium falciparum [2]): 1% | Inhibition (HepG2): 10%

CC(C)COc1ccc(Cl)cc1Cc1ccc(-c2nc3cc(N4CCN(C)CC4)ccc3[nH]2)o1.Cl
Inhibition (Plasmodium falciparum [1]): 100% | Inhibition (Plasmodium falciparum [2]): 41% | Inhibition (HepG2): 6%

COc1ccccc1CNc1ccnc(NCCc2cccc(C(F)(F)F)c2)n1
Inhibition (Plasmodium falciparum [1]): 93% | Inhibition (Plasmodium falciparum [2]): 68% | Inhibition (HepG2): 39%

O=C(Nc1cccc(CN2CCN(C(=O)c3cccs3)CC2)c1)c1cccs1.O=C(O)C(F)(F)F
Inhibition (Plasmodium falciparum [1]): 95% | Inhibition (Plasmodium falciparum [2]): 91% | Inhibition (HepG2): 0%

CCOc1ccc2[nH]c(C)cc(=NN=Cc3cccc(C)n3)c2c1
Inhibition (Plasmodium falciparum [1]): 99% | Inhibition (Plasmodium falciparum [2]): 73% | Inhibition (HepG2): 6%

O=S(=O)(c1csc2ccccc12)N(CCC(O)(C(F)(F)F)C(F)(F)F)Cc1cccc(O)c1
Inhibition (Plasmodium falciparum [1]): 100% | Inhibition (Plasmodium falciparum [2]): 100% | Inhibition (HepG2): 0%

CCOC(=O)c1c[nH]c2c(sc3cc(OC)ccc32)c1=O
Inhibition (Plasmodium falciparum [1]): 96% | Inhibition (Plasmodium falciparum [2]): 93% | Inhibition (HepG2): 0%

O=C(O)C(F)(F)F.c1cc(CNCc2ccc3c(c2)OCO3)cc(-c2cccc(CNc3ccc4ncccc4c3)c2)c1
Inhibition (Plasmodium falciparum [1]): 98% | Inhibition (Plasmodium falciparum [2]): 27% | Inhibition (HepG2): 18%

COc1ccccc1C(C)NCC(=O)Nc1cc(C(F)(F)F)ccc1Cl (stereo not given)
Inhibition (Plasmodium falciparum [1]): 97% | Inhibition (Plasmodium falciparum [2]): 85% | Inhibition (HepG2): 4%

O=C(Nc1ccc(-c2nc3ccccc3[nH]2)cc1)c1ccc(S(=O)(=O)N2CCCCC2)cc1
Inhibition (Plasmodium falciparum [1]): 95% | Inhibition (Plasmodium falciparum [2]): 6% | Inhibition (HepG2): 23%

NC1CCN(c2nc(NCCc3ccc(O)cc3)nc(NCc3ccccc3-c3ccc(C(F)(F)F)cc3)n2)CC1.O=C(O)C(F)(F)F
Inhibition (Plasmodium falciparum [1]): 100% | Inhibition (Plasmodium falciparum [2]): 72% | Inhibition (HepG2): 18%
